This note sets out measurements from PubChem BioAssay (EPA / NIEHS).

Values joined by “and” are separate entries in the source; they are usually repeats but may differ in a detail not shown here. Equal values may be shown once. More than one record can exist for a structure, and the calls need not agree. Active and inactive are the calls of the source. How the source made its calls: active means hit-call score of the fitted dose curve at least 0.9, where 1 is the maximum; inactive means score below 0.9.

Test [1] can be described thus: ATG_E_Box_CIS: Attagene CIS-FACTORIAL HepG2 Assay for human Enhancer Box (E-box) (AID 2282936). The settings on record: HepG2 E-box cis-reporter transcription, actives raise or lower the signal. In a few lines:
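DMSO served as negative control and baseline for bidirectional fitting. Human hepatoma HepG2 cells, transiently transfected with cis-reporter constructs, were dosed 24 h; reporter mRNA read by RT-PCR and capillary electrophoresis.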

Test [2] in a line: ATG_M_61_CIS: Attagene CIS-FACTORIAL HepG2 Assay for M61 Transcription Factor (Internal Marker) (AID 2282937). To be noted: HepG2 Attagene CIS-FACTORIAL M61 internal marker reporter; actives raise or lower the signal. In a few lines:
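Endogenous transcription factor activity in HepG2 is read through transiently transfected cis-element reporter units. After 24 h dosing, RNA undergoes reverse transcription, PCR and primer extension with 6-FAM before capillary electrophoresis; DMSO-referenced bidirectional fit.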

A short description of test [3]: ATG_EGR_CIS: Attagene CIS-FACTORIAL HepG2 Assay for human Early Growth Response 1 (EGR1) (AID 2282938). To be noted: HepG2 Attagene CIS-FACTORIAL EGR reporter mRNA; actives raise or lower the signal. In a few lines:
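Activity is taken as induction or loss of reporter mRNA versus DMSO, fitted bidirectionally. Transcripts from cis-regulated reporter units in transiently transfected HepG2 were measured after 24 h by RT-PCR with capillary electrophoresis.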

Test [4] is described as follows: ATG_M_19_CIS: Attagene CIS-FACTORIAL HepG2 Assay for M19 Transcription Factor (Internal Marker) (AID 2282939). The settings on record: HepG2 Attagene CIS-FACTORIAL M19 internal marker reporter; actives raise or lower the signal. In a few lines:
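Chemical-treated HepG2 (24 h) with MRTU constructs; reporter transcripts detected by fluorescent RT-PCR fragment analysis on capillary electrophoresis. Internal background marker, DMSO as baseline.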

Test [5] in a line: ATG_ERE_CIS: Attagene CIS-FACTORIAL HepG2 Assay for Estrogen Response Element (ERE) (AID 2282940). To be noted: HepG2 ERE cis-reporter, Attagene RNA transcript; actives raise or lower the signal. In a few lines:
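Human liver cells (HepG2) bearing transiently transfected, promoter-regulated reporter units were exposed 24 h. Reporter mRNA induction was detected by capillary electrophoresis of labelled RT-PCR products and fitted bidirectionally to DMSO.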

Test [6] is described as follows: ATG_Ets_CIS: Attagene CIS-FACTORIAL HepG2 Assay for human Erythroblast Transformation Specific (ETS) (AID 2282941). The settings on record: HepG2 ETS cis-reporter transcription, actives raise or lower the signal. A digest of the protocol: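 Human HepG2 hepatoma cells were transiently transfected with promoter-driven reporter constructs and treated for 24 hours. Reporter transcripts were quantified by RT-PCR with fluorescent primer extension; bidirectional curve fitting used DMSO as reference.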

Test [7] concerns the target Hepatocyte nuclear factor 3-beta (Homo sapiens) (UniProt Q9Y261). In words: ATG_FoxA2_CIS: Attagene CIS-FACTORIAL HepG2 Assay for human Forkhead box A2 (FOXA2) (AID 2282942). The settings on record: HepG2 cis-reporter transcription factor activity, 24 h; actives raise or lower the signal. A digest of the protocol:
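Reporter transcript induction is measured by fluorescence after capillary electrophoresis of RT-PCR products from HepG2 cells exposed 24 h. Cis-regulated reporter units report endogenous factor activity; curves fitted both directions against DMSO.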

Test [8] can be described thus: ATG_GATA_CIS: Attagene CIS-FACTORIAL HepG2 Assay for human GATA Binding Protein (AID 2282944). To be noted: HepG2 GATA cis-element reporter, Attagene multiplex mRNA; actives raise or lower the signal. In a few lines: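 Transfected cis-reporter HepG2 cells were treated with chemicals for 24 hours. Total RNA was then converted to cDNA, amplified with reporter-specific primers and analysed by fluorescent capillary electrophoresis, using DMSO-treated wells as baseline.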

Test [9] is described as follows: ATG_GLI_CIS: Attagene CIS-FACTORIAL HepG2 Assay for human Zinc Finger Protein GLI1 (AID 2282945). To be noted: HepG2, Attagene cis-factorial reporter mRNA, GLI element; actives raise or lower the signal. In a few lines:
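Bidirectional curve fits relative to DMSO, using reporter mRNA levels from RT-PCR plus capillary electrophoresis. Cells were HepG2 transiently carrying cis-regulated reporter constructs, harvested 24 h after dosing.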

Test [10] addresses Bile acid receptor (Homo sapiens) (UniProt Q96RI1). In words: ATG_IR1_CIS: Attagene CIS-FACTORIAL HepG2 Assay for human Nuclear Receptor Subfamily 1 Group H Member 4 (NR1H4), IR1 submotif (AID 2282946). The settings on record: IR1 reporter transcription, actives raise or lower the signal. In a few lines: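 Cells (human HepG2) carry transiently transfected cis-promoter reporter transcription units. Compounds are incubated 24 h, total RNA is reverse-transcribed and amplified, and labelled fragments are resolved by capillary electrophoresis. Curves use DMSO as baseline.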

A short description of test [11]: ATG_GRE_CIS: Attagene CIS-FACTORIAL HepG2 Assay for human Glucocorticoid Response Elements (GRE) (AID 2282947). To be noted: HepG2 GRE cis-reporter, Attagene multiplex mRNA; actives raise or lower the signal. A digest of the protocol: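 Assay uses human hepatoma HepG2 cells transfected with cis-promoter reporter units, exposed 24 h. mRNA from reporters detected by RT-PCR plus capillary electrophoresis; DMSO serves as negative control and baseline.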

The nature of test [12]: ATG_ISRE_CIS: Attagene CIS-FACTORIAL HepG2 Assay for human Interferon Regulatory Factor 1 (IRF1) binding to an Interferon-Stimulated Response Element (ISRE) (AID 2282948). The settings on record: HepG2 ISRE cis-reporter (Attagene), mRNA transcription readout; actives raise or lower the signal. In a few lines: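 Cell-based cis-reporter assay; HepG2; 24 h exposure; reporter mRNA by RT-PCR plus capillary electrophoresis fluorescence; activity in either direction scored relative to DMSO.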

The nature of test [13]: ATG_M_32_CIS: Attagene CIS-FACTORIAL HepG2 Assay for M32 Transcription Factor (Internal Marker) (AID 2282949).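 Further: background control marker of the multiplexed CIS panel rather than a real target.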 To be noted: HepG2 Attagene cis-factorial M32 reporter, mRNA; actives raise or lower the signal. A digest of the protocol: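 Internal background marker read-out: RT-PCR/capillary electrophoresis fluorescence of reporter transcripts from transiently transfected HepG2 cells after 24 h chemical exposure. Activity fitted bidirectionally relative to DMSO negative control.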

Test [14] is described as follows: ATG_M_06_CIS: Attagene CIS-FACTORIAL HepG2 Assay for M06 Transcription Factor (Internal Marker) (AID 2282950). To be noted: HepG2 Attagene CIS-FACTORIAL M06 internal marker reporter; actives raise or lower the signal. In a few lines: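 Cells (HepG2, transiently carrying cis-driven reporter units) receive chemical for 24 h before RNA isolation. Reporter cDNA is PCR-amplified, FAM-labelled by primer extension, HpaI-digested and sized on a capillary analyser.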

Test [15] concerns the target Hepatocyte nuclear factor 6 (Homo sapiens) (UniProt Q9UBC0). In words: ATG_HNF6_CIS: Attagene CIS-FACTORIAL HepG2 Assay for human Hepatocyte Nuclear Factor 6 (HNF6) (AID 2282952). The settings on record: HepG2 Attagene cis-factorial HNF6 reporter transcription; actives raise or lower the signal. A digest of the protocol:
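Reporter mRNA induction or loss in HepG2 after 24 h exposure; transient cis-MRTU transfection; fragments quantified by capillary electrophoresis; bidirectional analysis, DMSO as negative control.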

Test [16] addresses Heat shock factor protein 1 (Homo sapiens) (UniProt Q00613). Briefly: ATG_HSE_CIS: Attagene CIS-FACTORIAL HepG2 Assay for human Heat Shock Transcription Factor 1 (HSE) (AID 2282953). The settings on record: HepG2 HSE cis-reporter, Attagene RNA transcription; actives raise or lower the signal. A digest of the protocol: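 Liver-derived HepG2 cells carry transiently introduced multiple reporter units governed by cis promoters. Reporter RNA measured 24 h post-dose through reverse transcription, PCR amplification, fluorescent labelling and capillary electrophoresis, normalised to DMSO.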

Test [17] can be described thus: ATG_MRE_CIS: Attagene CIS-FACTORIAL HepG2 Assay for human Metal Responsive Element (MRE) (AID 2282954). To be noted: HepG2 MRE cis-reporter transcription, Attagene multiplex; actives raise or lower the signal. A digest of the protocol:
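After a 24 h chemical exposure, transiently transfected HepG2 cells yield RNA whose reporter sequences are amplified, FAM-labelled and sized by capillary electrophoresis. Curves are fitted bidirectionally relative to DMSO.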

The nature of test [18]: ATG_FoxO_CIS: Attagene CIS-FACTORIAL HepG2 Assay for human Forkhead box O (FoxO) (AID 2282943). The settings on record: HepG2 Attagene cis-reporter, FoxO element, mRNA; actives raise or lower the signal. In a few lines:
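HepG2, transient MRTU transfection (cis element, endogenous TFs). Dose 24 h. TriZol RNA → oligo(dT) RT → PCR → 6-FAM primer extension → HpaI cut → CE. Gain/loss vs DMSO.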

The target in test [19] is Hypoxia-inducible factor 1-alpha (Homo sapiens) (UniProt Q16665). Briefly: ATG_HIF1a_CIS: Attagene CIS-FACTORIAL HepG2 Assay for human Hypoxia Inducible Factor 1 (HIF1A) (AID 2282951). To be noted: HepG2 Attagene cis-factorial HIF1a reporter transcription; actives raise or lower the signal. In a few lines:
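Fluorescence intensity of capillary-separated, 6-FAM-labelled reporter amplicons gives mRNA induction in HepG2 cells carrying transfected cis-promoter reporter units; cells exposed 24 h, responses fitted up or down from DMSO.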

Test [20] in a line: ATG_PBREM_CIS: Attagene CIS-FACTORIAL HepG2 Assay for human Phenobarbital-responsive Enhancer Module (PBREM) (AID 2282955). To be noted: HepG2 PBREM cis-reporter, Attagene multiplexed transcription; actives raise or lower the signal. In a few lines:
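Cells were transfected with cis-element reporter units and treated for 24 h, after which RNA was extracted and reporter transcripts measured by RT-PCR and capillary electrophoresis.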

Sequence of Hepatocyte nuclear factor 6 (Homo sapiens) (Q9UBC0 whole entry, looked up, the tested form may be a part): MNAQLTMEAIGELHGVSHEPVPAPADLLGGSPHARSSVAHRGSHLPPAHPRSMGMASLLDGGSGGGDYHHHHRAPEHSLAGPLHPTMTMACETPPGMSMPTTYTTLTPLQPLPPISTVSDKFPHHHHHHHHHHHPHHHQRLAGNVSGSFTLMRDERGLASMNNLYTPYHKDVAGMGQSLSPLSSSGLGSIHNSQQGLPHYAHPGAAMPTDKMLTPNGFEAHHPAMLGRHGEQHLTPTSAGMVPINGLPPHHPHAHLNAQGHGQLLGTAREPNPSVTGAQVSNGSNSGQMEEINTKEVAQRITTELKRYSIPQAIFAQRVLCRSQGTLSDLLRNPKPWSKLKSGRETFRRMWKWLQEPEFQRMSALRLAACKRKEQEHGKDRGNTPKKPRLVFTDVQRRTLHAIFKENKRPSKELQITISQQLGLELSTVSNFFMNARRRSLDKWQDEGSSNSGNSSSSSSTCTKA
Sequence of Hepatocyte nuclear factor 3-beta (Homo sapiens) (Q9Y261 whole entry, looked up): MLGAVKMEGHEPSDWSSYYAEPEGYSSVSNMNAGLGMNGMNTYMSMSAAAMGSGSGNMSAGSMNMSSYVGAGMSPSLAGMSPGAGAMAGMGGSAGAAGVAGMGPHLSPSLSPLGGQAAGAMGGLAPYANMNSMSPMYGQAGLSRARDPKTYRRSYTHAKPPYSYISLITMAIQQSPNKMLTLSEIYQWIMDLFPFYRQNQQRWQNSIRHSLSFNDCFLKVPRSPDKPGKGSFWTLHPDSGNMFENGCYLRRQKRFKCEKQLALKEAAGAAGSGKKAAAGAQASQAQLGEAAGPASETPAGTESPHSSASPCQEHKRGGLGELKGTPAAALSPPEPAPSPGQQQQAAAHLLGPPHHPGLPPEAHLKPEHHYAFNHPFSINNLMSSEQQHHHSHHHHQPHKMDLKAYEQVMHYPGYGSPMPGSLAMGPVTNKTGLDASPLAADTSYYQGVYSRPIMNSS
Sequence of Heat shock factor protein 1 (Homo sapiens) (Q00613 whole entry, looked up): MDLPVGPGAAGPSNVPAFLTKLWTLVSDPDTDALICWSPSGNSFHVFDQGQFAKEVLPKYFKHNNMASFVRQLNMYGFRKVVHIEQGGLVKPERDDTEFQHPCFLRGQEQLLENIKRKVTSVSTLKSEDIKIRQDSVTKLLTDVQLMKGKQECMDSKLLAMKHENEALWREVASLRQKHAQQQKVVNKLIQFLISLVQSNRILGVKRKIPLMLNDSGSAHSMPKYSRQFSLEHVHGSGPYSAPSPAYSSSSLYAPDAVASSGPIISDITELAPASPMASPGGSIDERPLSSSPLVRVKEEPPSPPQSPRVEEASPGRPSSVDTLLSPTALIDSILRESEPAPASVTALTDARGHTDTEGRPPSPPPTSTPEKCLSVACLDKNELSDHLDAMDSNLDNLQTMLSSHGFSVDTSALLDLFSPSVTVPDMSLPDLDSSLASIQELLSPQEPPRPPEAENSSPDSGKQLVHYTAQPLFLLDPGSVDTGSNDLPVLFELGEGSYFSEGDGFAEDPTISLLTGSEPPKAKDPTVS
Sequence of Bile acid receptor (Homo sapiens) (Q96RI1 whole entry, looked up, the tested form may be a part): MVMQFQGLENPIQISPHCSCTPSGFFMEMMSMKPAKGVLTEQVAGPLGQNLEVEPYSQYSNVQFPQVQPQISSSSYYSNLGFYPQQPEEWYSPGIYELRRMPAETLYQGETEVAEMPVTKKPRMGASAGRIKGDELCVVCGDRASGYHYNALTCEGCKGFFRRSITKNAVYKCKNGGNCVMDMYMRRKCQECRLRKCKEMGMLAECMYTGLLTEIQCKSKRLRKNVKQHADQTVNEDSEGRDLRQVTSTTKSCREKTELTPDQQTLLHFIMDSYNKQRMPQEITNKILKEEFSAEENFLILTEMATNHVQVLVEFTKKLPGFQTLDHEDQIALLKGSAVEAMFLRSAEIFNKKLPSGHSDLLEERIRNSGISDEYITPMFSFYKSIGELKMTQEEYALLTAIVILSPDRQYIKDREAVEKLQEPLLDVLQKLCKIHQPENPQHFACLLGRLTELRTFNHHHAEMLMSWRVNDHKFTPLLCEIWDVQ
Sequence of Hypoxia-inducible factor 1-alpha (Homo sapiens) (Q16665 whole entry, looked up): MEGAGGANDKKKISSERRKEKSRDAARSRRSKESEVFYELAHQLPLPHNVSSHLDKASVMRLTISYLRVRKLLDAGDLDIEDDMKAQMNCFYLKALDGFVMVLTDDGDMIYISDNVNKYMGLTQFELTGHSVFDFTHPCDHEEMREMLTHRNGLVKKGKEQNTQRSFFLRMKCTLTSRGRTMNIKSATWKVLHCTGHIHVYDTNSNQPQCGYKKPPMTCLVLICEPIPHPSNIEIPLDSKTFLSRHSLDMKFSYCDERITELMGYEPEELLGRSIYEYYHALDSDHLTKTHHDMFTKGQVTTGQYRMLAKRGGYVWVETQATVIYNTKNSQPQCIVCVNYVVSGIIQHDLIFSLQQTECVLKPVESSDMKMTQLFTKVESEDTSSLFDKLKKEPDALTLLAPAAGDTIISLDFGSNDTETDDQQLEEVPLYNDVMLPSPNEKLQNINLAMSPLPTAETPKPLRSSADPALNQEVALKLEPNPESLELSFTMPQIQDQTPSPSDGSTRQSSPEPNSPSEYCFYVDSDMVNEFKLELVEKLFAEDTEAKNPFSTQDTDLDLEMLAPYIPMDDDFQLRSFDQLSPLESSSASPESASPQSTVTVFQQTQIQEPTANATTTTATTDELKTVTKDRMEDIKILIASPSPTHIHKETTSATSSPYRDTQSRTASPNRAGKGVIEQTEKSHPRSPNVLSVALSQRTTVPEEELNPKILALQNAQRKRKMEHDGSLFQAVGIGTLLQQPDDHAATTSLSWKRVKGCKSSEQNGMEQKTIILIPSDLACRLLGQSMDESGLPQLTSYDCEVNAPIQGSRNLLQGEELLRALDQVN

For `Cc1cn([C@H]2C[C@H](N=[N+]=[N-])[C@@H](CO)O2)c(=O)[nH]c1=O`, the result in test [1], in [2], in test [3], in [4], in test [5] and in test [6] was inactive. For the same molecule, the result in test [7], in test [8], in test [9], in [10], in [11] and in test [12] was inactive. The molecule was called inactive in test [13], in [14], in [15], in [16] and in test [17].

What is called AC50 is the midpoint of the concentration-response curve, whichever way the signal moves. As for `CN(C)C(=O)C1(N2CCCCC2)CCN(CC[C@@]2(c3ccc(Cl)c(Cl)c3)CN(C(=O)c3ccccc3)CCO2)CC1`, the outcome in [1], in test [2], in test [3], in test [4], in test [5] and in test [6] was inactive. Further, the call in test [7], in test [18], in test [8], in [9], in test [10] and in [11] was inactive. The molecule was classed as inactive in test [12], in test [13], in test [14], in [15], in test [16] and in test [17]. The outcome in test [20] was inactive. Moreover, the AC50 in test [19] was 1.01 µM (active).

As for `COc1ccc2cc(S(=O)(=O)N[C@H](CC(=O)N[C@H](Cc3ccc(CN4[C@H](C)CCC[C@@H]4C)cc3)C(=O)N(C)C(C)C)c3ccc4c(c3)OCO4)ccc2c1`, the outcome in [1], in test [2], in test [4], in test [5], in [6] and in test [7] was inactive. In addition, the call in test [18], in test [8], in [9], in test [10], in test [11] and in [13] was inactive. For the same molecule, the result in [14], in [15], in test [16] and in test [20] was inactive. Besides, the AC50 in test [3] was 11 µM (active); in test [12], 11 µM (active); in test [19], 1.38 µM (active); in test [17] it was 11 µM (active).

`CC(C)(C)c1csc(-c2cc3cc(OCc4ccccc4CC(=O)O)ccc3o2)n1`: the outcome in test [1], in test [2], in test [4], in [5], in [6] and in test [7] was inactive. Besides, the outcome in test [18], in [8], in test [9], in test [10], in [11] and in [13] was inactive. The result in test [14], in [19], in test [15] and in [20] was inactive. The AC50 in [3] is 14.4 µM (active); in [12], 33.4 µM (active); in [16], 62.7 µM (active); in test [17], 43.8 µM (active).

As to `CC/C(=C(/CC)c1ccc(O)cc1)c1ccc(O)cc1`, the result in test [1], in test [2], in test [3], in [4], in test [6] and in [7] was inactive. Moreover, the outcome in test [8], in test [9], in [10], in test [11], in test [12] and in test [13] was inactive. Further, the molecule was called inactive in test [14], in [19], in [15], in test [16] and in test [17]. Besides, the AC50 was 15.4 µM (active) and 2.2 µM (active) in test [10]; 11.1 µM (active) in test [12]; 20 µM (active) and 18.7 µM (active) and 20.2 µM (active) in test [16]; 15.2 µM (active) [middle of 4 runs] in test [17].

Regarding `O=C1c2ccccc2C(=O)N1CCc1noc(-c2ccc(CN3CCCCCC3)s2)n1`, the outcome in test [1], in test [2], in test [3], in test [4], in [5] and in [6] was inactive. Further, the call in test [7], in test [18], in [8], in test [9], in test [10] and in [12] was inactive. The outcome in test [13], in test [14], in [15] and in test [16] was inactive. The AC50 in [19] is 51.2 µM (active); in test [17] it was 84.5 µM (active); in test [20] it was 24.1 µM (active).
